# Source: publication PMC7862700, “An all-to-all approach to the identification of sequence-specific readers for epigenetic DNA modifications on cytosine”
# How the values were obtained:
# Experiment in all cases: DAPPL (digital affinity profiling via proximity ligation, sequencing); 10 mM Tris-HCl pH 7.5, 50 mM NaCl, 1 mM DTT, 4% glycerol, room temperature, 30 min; GST-TFs on glutathione beads, 16-mer random dsDNA library, 0.1% formaldehyde crosslink after washing; high values mean tight binding
# Conditions in all cases: protein: recombinant; tags: N-terminal GST; dsDNA, one strand shown
# GABPA = molecular target: T1, GABPA (Homo sapiens, UniProt Q06546 1-454)
# T1 sequence: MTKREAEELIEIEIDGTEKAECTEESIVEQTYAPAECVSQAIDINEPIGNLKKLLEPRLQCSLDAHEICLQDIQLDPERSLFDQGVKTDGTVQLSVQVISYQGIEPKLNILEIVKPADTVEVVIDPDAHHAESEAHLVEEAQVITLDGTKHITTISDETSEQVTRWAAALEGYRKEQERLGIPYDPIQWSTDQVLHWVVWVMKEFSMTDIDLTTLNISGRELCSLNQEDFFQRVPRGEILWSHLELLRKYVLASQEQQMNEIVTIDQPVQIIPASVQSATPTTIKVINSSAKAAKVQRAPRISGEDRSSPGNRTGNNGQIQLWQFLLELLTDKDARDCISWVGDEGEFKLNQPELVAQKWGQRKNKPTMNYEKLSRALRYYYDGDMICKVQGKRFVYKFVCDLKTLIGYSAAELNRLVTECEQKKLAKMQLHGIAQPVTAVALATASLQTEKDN
# In short: (§1)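 Beads coated with glutathione captured GST-fused human transcription factors that had been expressed in yeast, and the factors were then given DNA barcodes and pooled with a tag-only sample. The pools were incubated with 200 nmole of a random double-stranded 16-mer DNA library in Tris/NaCl/DTT/glycerol buffer for 30 min at room temperature, washed, crosslinked with 0.1% formaldehyde and proximity-ligated with BsaI/T4 ligase at 37 °C for 1 h. PCR amplification and Illumina NextSeq500 sequencing came last. Binding signal is each hexamer's read frequency for a factor divided by its frequency for the tag-only sample.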
# ERG = molecular target: T2, ERG (Homo sapiens, UniProt P11308 1-479)
# T2 sequence: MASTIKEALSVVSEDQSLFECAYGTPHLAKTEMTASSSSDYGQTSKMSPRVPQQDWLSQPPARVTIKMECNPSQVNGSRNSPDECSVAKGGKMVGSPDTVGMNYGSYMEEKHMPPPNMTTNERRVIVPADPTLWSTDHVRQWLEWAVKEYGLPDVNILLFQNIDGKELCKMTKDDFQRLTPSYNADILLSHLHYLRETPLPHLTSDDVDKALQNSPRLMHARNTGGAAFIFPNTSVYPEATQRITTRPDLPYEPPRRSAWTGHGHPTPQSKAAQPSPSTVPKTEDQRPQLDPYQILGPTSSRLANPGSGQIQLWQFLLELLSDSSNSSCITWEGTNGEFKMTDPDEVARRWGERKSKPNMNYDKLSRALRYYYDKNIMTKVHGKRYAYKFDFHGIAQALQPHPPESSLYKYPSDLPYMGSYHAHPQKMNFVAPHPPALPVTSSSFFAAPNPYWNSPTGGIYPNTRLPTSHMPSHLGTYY
# In short: as §1
# ELF1 = ELF1 (Homo sapiens, UniProt P32519 1-619)
# Chain of ELF1 (P32519 whole entry): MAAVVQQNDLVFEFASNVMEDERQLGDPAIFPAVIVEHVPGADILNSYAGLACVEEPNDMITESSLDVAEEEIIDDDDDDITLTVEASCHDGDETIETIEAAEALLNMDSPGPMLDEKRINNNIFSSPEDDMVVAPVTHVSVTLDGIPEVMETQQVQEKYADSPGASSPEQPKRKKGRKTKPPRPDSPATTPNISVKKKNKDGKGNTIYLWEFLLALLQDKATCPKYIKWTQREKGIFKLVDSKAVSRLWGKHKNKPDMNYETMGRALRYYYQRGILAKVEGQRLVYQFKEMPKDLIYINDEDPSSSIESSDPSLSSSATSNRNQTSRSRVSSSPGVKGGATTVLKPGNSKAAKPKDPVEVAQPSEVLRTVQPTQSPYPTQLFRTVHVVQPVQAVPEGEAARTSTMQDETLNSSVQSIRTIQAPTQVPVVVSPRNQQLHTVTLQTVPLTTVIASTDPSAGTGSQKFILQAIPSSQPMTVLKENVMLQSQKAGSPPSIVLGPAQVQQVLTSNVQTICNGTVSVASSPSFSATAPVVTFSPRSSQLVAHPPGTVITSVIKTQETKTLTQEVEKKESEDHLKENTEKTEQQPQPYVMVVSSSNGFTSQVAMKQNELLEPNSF
# In short: as §1
# EHF = molecular target: T3, EHF (Homo sapiens, UniProt Q9NZC4 1-300)
# T3 sequence: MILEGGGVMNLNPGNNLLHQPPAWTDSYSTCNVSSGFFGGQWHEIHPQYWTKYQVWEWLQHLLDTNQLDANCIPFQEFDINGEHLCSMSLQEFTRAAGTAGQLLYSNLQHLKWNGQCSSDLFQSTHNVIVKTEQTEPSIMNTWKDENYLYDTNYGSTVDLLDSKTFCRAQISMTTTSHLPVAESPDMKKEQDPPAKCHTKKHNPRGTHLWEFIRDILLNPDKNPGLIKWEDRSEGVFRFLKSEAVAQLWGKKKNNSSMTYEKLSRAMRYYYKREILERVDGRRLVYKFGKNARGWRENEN
# In short: as §1
# ELK3 = molecular target: T4, ELK3 (Homo sapiens, UniProt P41970 1-407)
# T4 sequence: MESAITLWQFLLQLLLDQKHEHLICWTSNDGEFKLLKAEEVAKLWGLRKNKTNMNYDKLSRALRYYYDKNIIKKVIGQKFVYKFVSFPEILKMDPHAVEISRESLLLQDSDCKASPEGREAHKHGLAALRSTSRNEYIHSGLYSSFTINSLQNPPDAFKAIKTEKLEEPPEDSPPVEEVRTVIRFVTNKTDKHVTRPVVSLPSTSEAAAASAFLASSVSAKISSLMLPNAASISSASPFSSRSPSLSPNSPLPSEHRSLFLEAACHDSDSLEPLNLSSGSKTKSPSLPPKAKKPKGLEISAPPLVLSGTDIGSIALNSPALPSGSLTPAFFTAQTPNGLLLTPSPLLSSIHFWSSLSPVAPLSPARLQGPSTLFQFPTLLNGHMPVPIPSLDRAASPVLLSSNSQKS
# In short: as §1
# SPIC = molecular target: T5, SPIC (Homo sapiens, UniProt Q8N5J4 1-248)
# T5 sequence: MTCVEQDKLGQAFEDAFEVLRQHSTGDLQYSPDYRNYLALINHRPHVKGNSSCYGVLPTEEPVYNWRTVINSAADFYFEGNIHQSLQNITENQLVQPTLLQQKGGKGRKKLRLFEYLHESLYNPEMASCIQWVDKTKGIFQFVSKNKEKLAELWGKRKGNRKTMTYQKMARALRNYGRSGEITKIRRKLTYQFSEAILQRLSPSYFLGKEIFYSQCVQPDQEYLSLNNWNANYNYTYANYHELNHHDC
# In short: as §1
# ETV1 = ETV1 (Homo sapiens, UniProt P50549 1-477)
# Chain of ETV1 (P50549 whole entry): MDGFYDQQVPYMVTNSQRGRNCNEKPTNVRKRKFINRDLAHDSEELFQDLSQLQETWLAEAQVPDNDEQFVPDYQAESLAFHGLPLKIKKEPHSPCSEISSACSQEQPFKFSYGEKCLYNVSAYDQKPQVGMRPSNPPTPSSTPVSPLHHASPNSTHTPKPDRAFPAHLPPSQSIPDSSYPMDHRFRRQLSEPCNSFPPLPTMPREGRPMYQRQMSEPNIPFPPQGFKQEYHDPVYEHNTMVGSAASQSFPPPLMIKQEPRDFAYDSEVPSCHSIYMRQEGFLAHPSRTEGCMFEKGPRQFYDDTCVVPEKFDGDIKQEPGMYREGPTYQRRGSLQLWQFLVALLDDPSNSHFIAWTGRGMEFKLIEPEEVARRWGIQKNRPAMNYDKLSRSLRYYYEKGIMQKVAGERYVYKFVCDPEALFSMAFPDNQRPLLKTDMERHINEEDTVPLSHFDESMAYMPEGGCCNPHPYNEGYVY
# In short: as §1
# ERF = molecular target: T6, ERF (Homo sapiens, UniProt P50548 1-548)
# T6 sequence: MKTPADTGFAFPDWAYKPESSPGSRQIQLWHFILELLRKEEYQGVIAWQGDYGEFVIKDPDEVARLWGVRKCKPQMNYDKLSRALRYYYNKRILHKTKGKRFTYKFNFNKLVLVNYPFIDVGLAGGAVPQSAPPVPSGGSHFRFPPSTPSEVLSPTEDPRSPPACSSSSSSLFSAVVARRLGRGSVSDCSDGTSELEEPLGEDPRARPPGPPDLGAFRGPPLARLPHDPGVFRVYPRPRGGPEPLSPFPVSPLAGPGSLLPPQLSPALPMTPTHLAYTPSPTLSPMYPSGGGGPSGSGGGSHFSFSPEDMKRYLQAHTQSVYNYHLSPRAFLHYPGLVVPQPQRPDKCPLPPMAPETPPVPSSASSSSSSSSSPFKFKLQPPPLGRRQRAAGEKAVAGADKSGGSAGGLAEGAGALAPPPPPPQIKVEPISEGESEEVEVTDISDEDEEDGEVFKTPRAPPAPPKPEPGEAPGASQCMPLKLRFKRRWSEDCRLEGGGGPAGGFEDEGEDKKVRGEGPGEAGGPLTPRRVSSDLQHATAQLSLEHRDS
# In short: as §1
# ETV3L = molecular target: T7, ETV3L (Homo sapiens, UniProt Q6ZN32 1-361)
# T7 sequence: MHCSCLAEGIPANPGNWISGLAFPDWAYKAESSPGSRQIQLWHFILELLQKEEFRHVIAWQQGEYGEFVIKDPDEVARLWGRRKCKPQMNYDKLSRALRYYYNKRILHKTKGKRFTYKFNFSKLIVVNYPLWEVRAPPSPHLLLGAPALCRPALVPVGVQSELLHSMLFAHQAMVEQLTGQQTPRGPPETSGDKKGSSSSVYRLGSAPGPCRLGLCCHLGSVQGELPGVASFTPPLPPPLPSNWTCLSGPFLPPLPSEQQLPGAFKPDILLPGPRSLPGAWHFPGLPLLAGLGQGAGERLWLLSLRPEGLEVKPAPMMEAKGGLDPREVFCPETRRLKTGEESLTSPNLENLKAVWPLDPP
# In short: as §1
# ETS2 = molecular target: T8, ETS2 (Homo sapiens, UniProt P15036 1-469)
# T8 sequence: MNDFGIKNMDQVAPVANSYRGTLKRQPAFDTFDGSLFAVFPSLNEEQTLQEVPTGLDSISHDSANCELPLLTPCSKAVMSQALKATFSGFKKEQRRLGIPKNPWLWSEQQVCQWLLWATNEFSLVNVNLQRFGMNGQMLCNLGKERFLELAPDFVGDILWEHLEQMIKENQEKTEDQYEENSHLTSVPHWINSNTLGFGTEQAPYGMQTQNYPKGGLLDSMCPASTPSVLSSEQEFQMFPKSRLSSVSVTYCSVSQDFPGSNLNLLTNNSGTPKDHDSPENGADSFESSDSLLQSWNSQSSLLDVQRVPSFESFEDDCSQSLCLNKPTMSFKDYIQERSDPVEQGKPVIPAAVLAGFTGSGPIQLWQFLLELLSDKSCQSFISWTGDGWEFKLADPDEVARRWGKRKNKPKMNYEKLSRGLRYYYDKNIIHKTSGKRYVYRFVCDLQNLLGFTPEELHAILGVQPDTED
# In short: as §1
# ETV7 = molecular target: T9, ETV7 (Homo sapiens, UniProt Q9Y603 1-341)
# T9 sequence: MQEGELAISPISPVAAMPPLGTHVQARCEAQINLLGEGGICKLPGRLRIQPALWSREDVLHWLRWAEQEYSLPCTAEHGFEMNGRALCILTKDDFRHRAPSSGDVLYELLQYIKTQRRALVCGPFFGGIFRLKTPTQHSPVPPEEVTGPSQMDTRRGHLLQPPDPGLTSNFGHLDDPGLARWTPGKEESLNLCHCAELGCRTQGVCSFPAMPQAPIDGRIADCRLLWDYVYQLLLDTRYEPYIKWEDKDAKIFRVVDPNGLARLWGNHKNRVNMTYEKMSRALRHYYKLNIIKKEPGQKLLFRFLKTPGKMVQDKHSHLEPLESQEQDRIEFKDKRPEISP
# In short: as §1
# ETV3 = molecular target: T10, ETV3 (Homo sapiens, UniProt P41162-2 1-143)
# T10 sequence: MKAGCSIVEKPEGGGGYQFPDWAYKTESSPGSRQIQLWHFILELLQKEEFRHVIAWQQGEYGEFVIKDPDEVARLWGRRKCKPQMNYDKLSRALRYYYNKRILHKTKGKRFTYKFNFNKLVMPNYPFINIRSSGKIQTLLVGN
# In short: as §1
sequence,measurement,setting,value
TCTAGA,binding signal,GABPA,"1.02 fold enrichment (6-mer frequency, TF over GST control)"
same,binding signal,ERG,"1 fold enrichment (6-mer frequency, TF over GST control)"
same,binding signal,ELF1,"1 fold enrichment (6-mer frequency, TF over GST control)"
same,binding signal,EHF,"1.11 fold enrichment (6-mer frequency, TF over GST control)"
same,binding signal,ELK3,"1.18 fold enrichment (6-mer frequency, TF over GST control)"
same,binding signal,SPIC,"1.05 fold enrichment (6-mer frequency, TF over GST control)"
same,binding signal,ETV1,"1.02 fold enrichment (6-mer frequency, TF over GST control)"
same,binding signal,ERF,"1.03 fold enrichment (6-mer frequency, TF over GST control)"
same,binding signal,ETV3L,"1.03 fold enrichment (6-mer frequency, TF over GST control)"
same,binding signal,ETS2,"1.05 fold enrichment (6-mer frequency, TF over GST control)"
same,binding signal,ETV7,"1.03 fold enrichment (6-mer frequency, TF over GST control)"
same,binding signal,ETV3,"1.04 fold enrichment (6-mer frequency, TF over GST control)"
